Experimental data taken from PubChem BioAssay AID1159580 (chemical genetic matrix, 2015).
About 2,000 (36%) of roughly 5,500 compounds were called active. Another 18% or so got no clear call; they are omitted. Rule as the data show it: active = normalized growth mostly below about 0.91 (no sharp cut-off); inconclusive = no clear call, values can overlap the other calls; inactive = mostly above about 0.92. Some of the results follow.

Assay: chemical genetic growth profiling, strain panel (AID 1159580);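 also: tested at 20 µM; growth read once vehicle control cultures reached saturation at 30 °C; 1 = growth at the plate median or of vehicle wells; lower values mean less growth of the strain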
Details: growth OD

Measured: normalized growth

Cc1cc(CC(=O)O)n(C)c1C(=O)c1ccc(Cl)cc1
inactive: S. cerevisiae deletion strains, locus YJR075W, strain HOC1, active compounds read low 1 | S. cerevisiae deletion strains, locus YKL009W, strain mrt4, active compounds read low 0.962 | S. cerevisiae deletion strains, locus YKL068W, active compounds read low 1 | S. cerevisiae deletion strains, locus YKL085W, strain MDH1 (second series), active compounds read low 0.994 | S. cerevisiae deletion strains, locus YKL085W, strain MDH1, active compounds read low 0.994 | S. cerevisiae deletion strains, locus YKL160W, strain elf1, active compounds read low 1.05 | S. cerevisiae deletion strains, locus YKL190W, strain CNB1, active compounds read low 1.01 | S. cerevisiae deletion strains, locus YKR001C, strain vps1, active compounds read low 1.03 | S. cerevisiae deletion strains, locus YKR026C, strain gcn3, active compounds read low 1.03 | S. cerevisiae deletion strains, locus YKR091W, strain srl3, active compounds read low 1.02 | S. cerevisiae deletion strains, locus YLL001W, strain dnm1, active compounds read low 1 | S. cerevisiae deletion strains, locus YLL026W, active compounds read low 1.05 | S. cerevisiae deletion strains, locus YLL041C, strain sdh2, active compounds read low 1.02 | S. cerevisiae deletion strains, locus YLR027C, strain aat2, active compounds read low 1.03 | S. cerevisiae deletion strains, locus YLR039C, strain RIC1, active compounds read low 1 | S. cerevisiae deletion strains, locus YLR058C, strain SHM2, active compounds read low 0.996 | S. cerevisiae deletion strains, locus YLR102C, strain apc9, active compounds read low 1.01 | S. cerevisiae deletion strains, locus YLR113W, strain HOG1, active compounds read low 1.01 | S. cerevisiae deletion strains, locus YLR221C, strain rsa3, active compounds read low 1.01 | S. cerevisiae deletion strains, locus YLR258W, strain gsy2, active compounds read low 1.04 | S. cerevisiae deletion strains, locus YLR262C, strain YPT6 (second series), active compounds read low 1.01 | S. cerevisiae deletion strains, locus YLR262C, strain YPT6, active compounds read low 1.01 | S. cerevisiae deletion strains, locus YLR268W, strain sec22, active compounds read low 0.997 | S. cerevisiae deletion strains, locus YLR320W, strain mms22, active compounds read low 0.994 | S. cerevisiae deletion strains, locus YLR330W, strain CHS5, active compounds read low 0.992 | S. cerevisiae deletion strains, locus YLR342W, strain FKS1 (second series), active compounds read low 0.937 | S. cerevisiae deletion strains, locus YLR342W, strain FKS1, active compounds read low 1.01 | S. cerevisiae deletion strains, locus YLR357W, strain rsc2, active compounds read low 0.995 | S. cerevisiae deletion strains, locus YLR370C, strain arc18, active compounds read low 1.04 | S. cerevisiae deletion strains, locus YLR371W, strain rom2, active compounds read low 1.02 | S. cerevisiae deletion strains, locus YLR384C, strain iki3, active compounds read low 1.04 | S. cerevisiae deletion strains, locus YLR418C, strain cdc73, active compounds read low 0.99 | S. cerevisiae deletion strains, locus YML016C, strain PPZ1, active compounds read low 0.994 | S. cerevisiae deletion strains, locus YML032C, strain rad52, active compounds read low 1.02 | S. cerevisiae deletion strains, locus YML120C, strain ndi1, active compounds read low 1.02 | S. cerevisiae deletion strains, locus YML124C, strain tub3, active compounds read low 1.01 | S. cerevisiae deletion strains, locus YMR058W, strain fet3, active compounds read low 1.03 | S. cerevisiae deletion strains, locus YMR078C, strain ctf18, active compounds read low 1.01 | S. cerevisiae deletion strains, locus YMR125W, strain sto1, active compounds read low 1.03 | S. cerevisiae deletion strains, locus YMR129W, active compounds read low 1.02 | S. cerevisiae deletion strains, locus YMR205C, strain PFK2, active compounds read low 1.02 | S. cerevisiae deletion strains, locus YMR223W, strain ubp8, active compounds read low 0.994 | S. cerevisiae deletion strains, locus YMR231W, strain pep5, active compounds read low 1.03 | S. cerevisiae deletion strains, locus YMR263W, strain SAP30, active compounds read low 0.993 | S. cerevisiae deletion strains, locus YMR307W, strain GAS1, active compounds read low 0.947 | S. cerevisiae deletion strains, locus YNL067W, strain RPL9B, active compounds read low 0.997 | S. cerevisiae deletion strains, locus YNL071W, strain lat1, active compounds read low 1.02 | S. cerevisiae deletion strains, locus YNL128W, strain TEP1, active compounds read low 1.01 | S. cerevisiae deletion strains, locus YNL153C, strain GIM3, active compounds read low 0.991 | S. cerevisiae deletion strains, locus YNL183C, strain NPR1, active compounds read low 0.963 | S. cerevisiae deletion strains, locus YNL209W, strain ssb2, active compounds read low 1.05 | S. cerevisiae deletion strains, locus YNL233W, strain BNI4, active compounds read low 0.993 | S. cerevisiae deletion strains, locus YNL248C, strain rpa49, active compounds read low 1.02 | S. cerevisiae deletion strains, locus YNL250W, strain rad50, active compounds read low 1.01 | S. cerevisiae deletion strains, locus YNL271C, strain bni1, active compounds read low 1.01 | S. cerevisiae deletion strains, locus YNL298W, strain CLA4, active compounds read low 0.998 | S. cerevisiae deletion strains, locus YNL322C, strain KRE1 (second series), active compounds read low 1.02 | S. cerevisiae deletion strains, locus YNL322C, strain KRE1, active compounds read low 1.01 | S. cerevisiae deletion strains, locus YNR049C, strain mso1, active compounds read low 1.02 | S. cerevisiae deletion strains, locus YNR052C, strain pop2, active compounds read low 1.01 | S. cerevisiae deletion strains, locus YOL006C, strain TOP1, active compounds read low 0.895 | S. cerevisiae deletion strains, locus YOL012C, strain htz1 1.55 | S. cerevisiae deletion strains, locus YOL147C, strain pex11, active compounds read low 1.02 | S. cerevisiae deletion strains, locus YOR001W, strain rrp6, active compounds read low 1.01 | S. cerevisiae deletion strains, locus YOR061W, strain CKA2, active compounds read low 1.01 | S. cerevisiae deletion strains, locus YOR069W, strain VPS5, active compounds read low 1 | S. cerevisiae deletion strains, locus YOR070C, strain gyp1, active compounds read low 1.02 | S. cerevisiae deletion strains, locus YOR080W, strain dia2, active compounds read low 1.03 | S. cerevisiae deletion strains, locus YOR083W, strain WHI5, active compounds read low 1.04 | S. cerevisiae deletion strains, locus YOR106W, strain vam3, active compounds read low 1.05 | S. cerevisiae deletion strains, locus YOR136W, strain idh2, active compounds read low 1.02 | S. cerevisiae deletion strains, locus YOR144C, strain elg1, active compounds read low 1.01 | S. cerevisiae deletion strains, locus YOR184W, strain ser1, active compounds read low 0.983 | S. cerevisiae deletion strains, locus YOR231W, strain MKK1, active compounds read low 1.01 | S. cerevisiae deletion strains, locus YOR265W, strain rbl2, active compounds read low 1.05 | S. cerevisiae deletion strains, locus YOR270C, strain vph1, active compounds read low 1.05 | S. cerevisiae deletion strains, locus YOR290C, strain snf2, active compounds read low 1.06 | S. cerevisiae deletion strains, locus YOR316C, strain cot1, active compounds read low 1.01 | S. cerevisiae deletion strains, locus YPL051W, strain arl3, active compounds read low 1.04 | S. cerevisiae deletion strains, locus YPL055C, strain LGE1, active compounds read low 1 | S. cerevisiae deletion strains, locus YPL078C, strain atp4, active compounds read low 1.04 | S. cerevisiae deletion strains, locus YPL106C, strain sse1, active compounds read low 1.04 | S. cerevisiae deletion strains, locus YPL240C, strain hsp82, active compounds read low 1.03 | S. cerevisiae deletion strains, locus YPL241C, strain CIN2, active compounds read low 0.996 | S. cerevisiae deletion strains, locus YPL256C, strain CLN2, active compounds read low 1.02 | S. cerevisiae deletion strains, locus YPR119W, strain clb2, active compounds read low 1.01 | S. cerevisiae deletion strains, locus YPR141C, strain kar3, active compounds read low 1.01 | S. cerevisiae deletion strains, locus YPR163C, strain tif3, active compounds read low 1.01 | S. cerevisiae deletion strains, locus YPR167C, strain met16, active compounds read low 1 | S. cerevisiae deletion strains, strain wtn01, active compounds read low 1.01 | S. cerevisiae strains, strain wild type, active compounds read low 1.01
active: S. cerevisiae deletion strains, locus YNL307C, strain MCK1, active compounds read low 0.901
